Source: PubChem BioAssay (National Center for Advancing Translational Sciences (NCATS))
Sampled rows, rich in hits. Any-hit rate of the full collection: about 21%.
Pf growth 96h – Primary qHTS for delayed death inhibitors of the malarial parasite plastid, 96 hour incubation. Potency, µM (titrated, usually from 28.7 µM), for inactives: at the top dose activity change, negative = inhibition, hits mostly inhibitors. AID 504834, 2011. P. falciparum luciferase reporter growth, 96 h. 320,000 tested, 6.9% active; note: potency is the fitted concentration of half-maximal effect; % is set by controls: 0 for no effect and ±100 for the full control effect
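P. falciparum expressing integrated firefly luciferase grown in erythrocytes (2% hematocrit, 0.05% parasitemia final) with compounds for 96 hours at 37 C, 5% CO2. Growth inhibition read as loss of luminescence after adding luciferase detection reagent.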
CHX counter – Cycloheximide Counterscreen for Small Molecule Inhibitors of Shiga Toxin. cell reporter, cycloheximide protein synthesis inhibition counterscreen. 300,000 tested, 12% active. max response, %; in the data active = max response mostly above about 13%, no sharp cut-off; inactive = mostly below about 14%; note: read at 38.3 µM for the half of the compounds with a filed dose; 0% is about no effect
Shiga inhibitor – A qHTS for Small Molecule Inhibitors of Shiga Toxin. AID 2315, 2010. 290,000 tested, 9.2% active. inhibition, % at 38.7 µM. Vero cells, Shiga toxin protein synthesis inhibition reporter; in the data active = inhibition mostly above about 28%, no sharp cut-off; inactive = mostly below about 43%; note: 0% is about no effect
NS1 function inh – qHTS Assay for Inhibitors of Influenza NS1 Protein Function | Potency, µM (top dose mostly 46.1 µM), for inactives: at the highest dose activity, positive = more growth | 270,000 tested, 0.4% active | AID 2326, 2010; calls by dose curve; note: potency is the fitted concentration of half-maximal effect; actives are rising curves; nearly all actives have a fitted effect of over 50% in size
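Growth recovery, yeast-based: influenza A NS1 expressed in S. cerevisiae causes slow growth, and suppressors are detected by OD600. The parent strain without NS1 is used as positive control.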
Giardia FBPA inh – qHTS Assay for Inhibitors of Fructose-1,6-bisphosphate Aldolase from Giardia Lamblia | A8B2U2 | purified Giardia FBPA | Potency, µM (top dose mostly 59.6 µM), for the others: top-dose activity, negative = inhibition, actives largely listed as inhibitors | 290,000 tested, 0.71% active | AID 2451, 2010; note: potency is the fitted concentration of half-maximal effect; % is set by controls: 0 for no effect and ±100 for the full control effect; nearly all actives have a fitted effect of over 55% in size
Target sequence (A8B2U2 whole entry, looked up): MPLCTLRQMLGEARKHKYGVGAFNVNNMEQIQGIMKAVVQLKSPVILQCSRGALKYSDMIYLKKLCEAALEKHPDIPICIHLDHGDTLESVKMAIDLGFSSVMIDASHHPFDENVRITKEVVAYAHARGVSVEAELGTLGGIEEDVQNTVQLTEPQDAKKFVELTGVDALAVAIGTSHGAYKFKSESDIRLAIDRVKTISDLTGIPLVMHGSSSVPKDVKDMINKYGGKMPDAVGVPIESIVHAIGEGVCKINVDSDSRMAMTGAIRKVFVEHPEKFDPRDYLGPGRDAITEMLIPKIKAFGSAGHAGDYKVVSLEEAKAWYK
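Giardia FBPA (40 nM reagent) was preincubated 10 min at RT with compound (up to 57.5 uM final), then substrate plus GAPDH/TPI/NAD/arsenate coupling system with diaphorase/resazurin was added; resorufin fluorescence (525/598 nm) was read after 20 min.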
Pf growth 48h – Primary qHTS for delayed death inhibitors of the malarial parasite plastid, 48 hour incubation; P. falciparum luciferase growth in erythrocytes, 48 h; Potency, µM (titrated, usually from 28.7 µM), without a hit: top-dose activity change, negative = inhibition, most hits filed as inhibitors; 310,000 tested, 5.9% active; note: potency is the fitted concentration of half-maximal effect; % is set by controls: 0 for no effect and ±100 for the full control effect
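Cell-based growth assay: transgenic P. falciparum expressing firefly luciferase, cultured in red cells within RPMI 1640 containing 0.5% w/v Albumax, 24 mM bicarbonate and gentamycin. A drop in luciferase activity indicates inhibition.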
* marks the source's active call; other numbers are inactive results; u = inconclusive; x = not tested or not shown; + = active, no number; [ ] = another dose, or the depositor's remark. Unless noted, calls come from the whole dose curve; as a rule, active = well fitted curve in the direction sought with a large enough effect; inconclusive = small, poorly fitted or top-dose-only effect, or another doubt; inactive = no such curve, though single readings can be large; an effect the other way counts as inactive or inconclusive.

SMILES | Pf growth 96h | CHX counter | Shiga inhibitor | NS1 function inh | Giardia FBPA inh | Pf growth 48h
O=C(COc1ccc(Br)cc1)NCCN1CCCC1 | u | -4.3 | x | 2.6% | -23.0% | -10.6%
Cc1cc(C)c(NC(=O)CSCc2c(C)noc2C)c(Cl)c1 | -1.7% | x | x | x | x | -4.5%
Cc1cnc(C(=O)Nc2ccc(OC(F)(F)F)cc2)cn1 | u | 26.9* | 48.1* | -15.6% | -0.3% | 107.5%
Cc1cc(C)c(NC(=O)c2ccoc2C)c(C)c1 | -20.8% | -4.3 | -7.2 | -10.9% | 6.1% | x
CCC(=O)Nc1cc(C(F)(F)F)ccc1N1CCOCC1 | x | -2.0 | 6.7 | -7.6% | 6.0% | u
O=C(Nc1ccc(S(=O)(=O)NC2=NCCCCC2)cc1)c1ccc([N+](=O)[O-])s1 | 13.1µM* | x | x | x | x | 10.4µM*
Cc1ccc(C)c(COC(=O)c2cccc(S(=O)(=O)N3CCCC3)c2)c1 | -17.1% | x | x | x | x | u
Cc1ccc(NC(=O)CSc2nc3ccccc3c(=O)n2CCCC(=O)NCCCN2CCOCC2)cc1C | 13.1µM* | -8.1 | -13.0 | x | 1.5% | u
Cc1cc(N2CCN(C)CC2)nc2ccccc12 | 13.1% | -1.5 | 3.6 | -0.6% | -3.4% | x
CC(C)[C@H](NC(=O)C1CCN(S(=O)(=O)c2ccccc2)CC1)C(=O)NCc1ccncc1 | u | -1.0 | -3.7 | 7.0% | x | -13.3%
Cc1c(C(=O)OCc2nc3ccsc3c(=O)[nH]2)oc2ccccc12 | -6.2% | x | x | x | x | -2.7%
CN1CCN(CCCC(=O)c2ccc(C3CCCC3)cc2)CC1 | u | 28.9* | 53.5* | 7.0% | -14.7% | -8.8%
Cc1ccccc1OCC(O)Cn1c(NCc2ccco2)nc2c1c(=O)n(C)c(=O)n2C (configuration not stated) | u | -2.4 | -6.2 | -12.0% | 11.0% | 14.7µM*
COc1cccc(-c2ccc3ncnc(NCCNC(C)=O)c3c2)c1 | x | x | x | x | 1.6% | x
Cc1cc(C)cc(NC(=O)Cn2c(=O)oc3cc(S(=O)(=O)N4CCC(C)CC4)ccc32)c1 | 11.7µM* | -4.7 | -16.0 | 5.3% | 9.9% | x
CC(C)(C)OC(=O)N/N=C\c1ccc(OC(=O)c2ccco2)cc1 | -13.1% | 38.5* | 78.9* | x | 11.6% | 257.3%
CCOC(=O)C1CCN(C(=O)c2ccc(OCC)c(OCC)c2)CC1 | 14.7µM* | -2.2 | -16.4 | -0.7% | 3.7% | -22.0%
C=CCc1ccccc1OCC(O)CN1C(=O)c2ccccc2C1=O (configuration not stated) | -27.1% | 1.2 | -2.0 | -37.2% | 8.1% | 6.4%
COc1ccc(CNC(=O)CN2C(=O)COc3ccc(S(=O)(=O)N4CCCCC4)cc32)cc1 | 41.4% | 9.7 | -4.4 | 3.4% | 12.5% | 29.7%
CCc1nc2nc(C)c(NS(=O)(=O)c3ccc(C4CCCCC4)cc3)c(=O)n2[nH]1 | -7.7% | -5.0 | -7.5 | 21.1% | 0.2% | -5.4%
O=C(Nc1ccc(N2CCN(C(=O)c3ccc(Cl)cc3)CC2)cc1)c1cc2ccccc2o1 | 5.86µM* | -2.0 | 22.3 | 1.7% | 1.7% | x
CC(C)(C)c1cc(Br)c(O)c(N=Nc2ccc(S(=O)(=O)N3CCOCC3)cc2)c1 | 10.4µM* | -3.6 | -2.9 | x | -10.0% | 11.7µM*
C[C@H](NC(=O)c1ccccc1)C(=O)N1CCC2(CC1)NCCc1[nH]cnc12 | 24.4% | -1.2 | 1.3 | 0.0% | x | 11.1%
CO[C@]12C[C@@H](COC(=O)c3cncc(Br)c3)CN(C)[C@@H]1Cc1cn(C)c3cccc2c13 | u | x | x | x | -8.6% | u
CC(OC(=O)c1cc(O)c2ccccc2c1O)C(=O)Nc1ccc(C(N)=O)cc1 (configuration not stated) | 11.7µM* | x | x | x | x | u
SMILES | Pf growth 96h | CHX counter | Shiga inhibitor | NS1 function inh | Giardia FBPA inh | Pf growth 48h
CNC(=O)c1cc(C(=O)c2ccccc2Br)c[nH]1 | 21.8% | 7.2 | 7.0 | -5.8% | 2.9% | 24.2%
O=[N+]([O-])c1ccc(O)c2cccnc12 | 47.3%[5.75 µM] | 10.6 | -9.5 | x | u | 1.8%
C/C(=N\NC(=O)CCc1ccccc1)C1C(=O)c2ccccc2C1=O | 4.4% | 24.1* | 66.9* | -4.5% | 8.1% | 4.2%
C/C(=N\NC(=O)c1cccc(Cl)c1)C1C(=O)c2ccccc2C1=O | u | 52.4* | 73.4* | -55.5% | -28.0% | 34.7%
Cc1cc(CSCc2ccc(Cl)cc2)no1 | 96.8% | 23.1* | 24.1 | -7.8% | 17.9% | 21.2%
O=C(c1ccccc1)n1nnc2ccccc21 | 26.1% | 1.3 | 23.7 | 5.9% | 3.8% | 21.4%
Cc1cc(SCCOc2ccccc2)nc(N)n1 | 23.4% | 28.3* | 80.0* | -75.0% | -4.5% | 98.5%
CCOC(=O)C1CCN(C(=O)c2cc(S(=O)(=O)N3CCOCC3)ccc2C)CC1 | -22.8% | x | x | x | x | 0.5%
Cc1ccc2nc3ccc(N4CCN(C)CC4)nn3c(=O)c2c1 | 102.5% | 32.3* | 57.3* | -0.9% | -3.6% | 174.6%
O=S(=O)(O)c1cccc2c(N=Nc3ccc(O)c4ncccc34)cccc12 | -16.9% | 0.7 | -4.2 | 6.7% | u | u
CCCNC(=O)N1N=C(c2ccc(N)cc2)c2cc3c(cc2C1C)OCO3 (configuration not stated) | x | -2.1 | -3.7 | x | 5.1% | x
O=C(c1c[nH]c(C(=O)C(Cl)(Cl)Cl)c1)c1ccccc1Br | u | -1.8 | -1.7 | x | -1.4% | 13.1µM*
O=C(NNC(=S)NC1CCCCC1)c1ccc2c(c1)OCO2 | 106.8% | -2.4 | -4.1 | 6.3% | -0.6% | 102.6%
O=C(c1[nH]ncc1-c1cccc(Br)c1)C1CO1 (configuration not stated) | u | + | 13.5 | -1.8% | -15.7% | 14.7µM*
CN(C)C(=O)c1cc(C(=O)c2ccccc2Cl)c[nH]1 | u | 28.9* | 28.5 | 8.4% | -2.2% | 21.2%
Cc1ccccc1OCC(O)Cn1c(SC(C)C)nc2c1c(=O)[nH]c(=O)n2C (configuration not stated) | 10.4µM* | -1.7 | 3.0 | -6.4% | -11.5% | u
CCN1CCN(C(c2cc3cccc(C)c3[nH]c2=O)c2nnnn2Cc2ccccc2)CC1 (configuration not stated) | 15.6% | -3.6 | -1.9 | -8.6% | 1.9% | u
COc1ccc(-n2nc3c(c2NC(=O)CCl)CSC3)cc1 | u | 11.7 | 13.1 | -8.2% | -10.9% | 0.738µM*
O=C(/C=C/N1CCOCC1)c1coc2ccccc12 | 190.3% | 35.5* | 62.7* | -41.6% | 0.0% | 181.9%
